# From PubChem BioAssay AID651599 (National Center for Advancing Translational Sciences (NCATS), 2012)
# Records with an inconclusive call do not appear. Entries that show only a call come without a potency. The source made the active and inactive calls. Calls follow the shape of the dose curve; as a rule, active = well fitted inhibition curve with a large enough effect; inconclusive = small, poorly fitted or top-dose-only effect; inactive = no such curve, though single readings can be large or run the other way.
# Molecular target: Tumor susceptibility gene 101 protein (Homo sapiens) (UniProt Q99816)
# Assay: qHTS Assay for Iinhibitors of HIV-1 Budding by Blocking the Interaction of PTAP/TSG101: Hit Validation in TR assay
# Conditions: Tsg101 binding domain + Texas Red-labeled PTAP peptide, fluorescence polarization, 20 min; series mostly up to 57.5 µM
# Method in brief: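 Fluorescence polarization: Tsg101 binding domain (10 uM final) with Texas Red-labelled PTAP peptide (50 nM final) in HEPES pH 7.5, 0.15 M NaCl, Tween 20, EDTA, TCEP; 20 min binding at room temperature after compound addition.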
# Potency is read from the fitted curve at half-maximal effect.
# Chain of Tumor susceptibility gene 101 protein (Homo sapiens) (Q99816 whole entry, looked up): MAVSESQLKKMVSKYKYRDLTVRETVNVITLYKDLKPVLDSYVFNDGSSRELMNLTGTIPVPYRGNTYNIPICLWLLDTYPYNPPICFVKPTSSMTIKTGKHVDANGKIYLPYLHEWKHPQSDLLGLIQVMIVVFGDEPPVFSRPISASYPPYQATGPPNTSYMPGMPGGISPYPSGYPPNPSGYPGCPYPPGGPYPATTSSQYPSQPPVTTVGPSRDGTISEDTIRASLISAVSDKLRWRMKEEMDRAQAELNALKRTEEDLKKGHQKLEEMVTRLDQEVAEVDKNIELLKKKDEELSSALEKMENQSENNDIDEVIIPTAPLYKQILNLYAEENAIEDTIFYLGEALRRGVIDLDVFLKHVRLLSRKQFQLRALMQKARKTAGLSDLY
row,Compound,Potency
1,O=c1nc2c(O)cccn2c2c1c(=O)[nH]c1ccccc12,inactive
2,CC(=O)Nc1ccc(N=Cc2c(O)ccc3ccccc23)cc1,inactive
3,CC1CC(C)CN(C(=O)c2ccc3c(c2NCCO)C(=O)c2ccccc2C3=O)C1 (centres undefined),inactive
4,CCc1ccccc1N=Cc1c(C)c(C#N)c2[nH]c3ccccc3n2c1=O,inactive
5,C/C(=N\NC(=O)CC#N)c1cc2ccc(O)cc2oc1=O,inactive
6,O=c1c(/C=C(\O)c2ccccc2)nc2ccccc2n1-c1ccccc1,inactive
7,CCC(=O)Oc1ccc2c(c1)O/C(=C\c1ccco1)C2=O,inactive
8,COc1c([N+](=O)[O-])c(=O)n(-c2ccccc2)c2ccccc12,inactive
9,O=C(NCc1ccccc1Br)c1cccc2c1C(=O)c1ccc(N3CCC(Cc4ccccc4)CC3)cc1S2(=O)=O,inactive
10,COc1cccc2c1C(=O)c1c(O)c3c(c(O)c1C2=O)C[C@](O)(C(C)=O)C[C@H]3O[C@@H]1C[C@@H](N)[C@@H](O)[C@@H](C)O1,inactive
11,C=CCn1c(=O)[nH]c2nc3cc(N=CN(C)C)c(C)cc3nc2c1=O,18.3 µM (active)
12,O=[n+]1c2c(n([O-])c3cc(F)c(N4CCCC4)cc31)CCC2,inactive
13,Cc1c2ccccc2nc2c(F)c(N(C)C)c(F)c(F)c12,inactive
14,O=C(OCCN1C(=O)c2cccc3c(N4CCOCC4)ccc(c23)C1=O)c1ccc(Cl)cc1,inactive
15,O=C(NCCc1ccc(F)cc1)c1cccc2c1C(=O)c1ccc(N3CCC(Cc4ccccc4)CC3)cc1S2(=O)=O,inactive
16,Cc1ccc(Nc2ccc([N+](=O)[O-])ccc2=O)cc1,inactive
17,COc1cc(OC)c(-c2c3cc(O)c(=O)cc-3oc3cc(O)c(O)cc23)cc1OC,inactive
18,COc1ccc2nc3ccccc3[n+]([O-])c2c1,inactive
19,CCOC(=O)C1CCCN(c2nc3ccccc3nc2C(C#N)C(=O)NCc2ccccc2)C1 (centres undefined),inactive
20,Cc1ccc[n+](-c2nc([O-])sc2/C=N/Nc2ccc([N+](=O)[O-])cc2)c1,inactive

row,Compound,Potency
1,Cc1cccc(N2C(=O)c3cccc4c(N)ccc(c34)C2=O)c1,inactive
2,CSC1=NSC2=NC(=O)/C(=C/c3coc4ccccc4c3=O)C(=N)N12,inactive
3,COCC1CCN(Cc2c(C(=O)N3CCc4ccccc4C3)nc3ccc(Cl)cn23)C1 (centres undefined),inactive
4,CCCCC(=O)NC1=NC(=O)C(C)(C)S1,inactive
5,Cc1ccc(NC(=O)/C(C#N)=C(\N)C(Cl)(Cl)Cl)nc1,inactive
6,O=Cc1nccc2ccccc12,inactive
7,Cc1cc(NS(=O)(=O)c2ccc(NC(=O)COc3c(C)cc(Br)cc3C)cc2)no1,inactive
8,Cc1ccccc1N1C(=O)c2cccc3c(N(C)CCO)ccc(c23)C1=O,32.6 µM (active)
9,NC(=O)CSc1nc2c(sc3ccccc32)c(=O)n1CCCC(=O)NCC1CCCO1 (centres undefined),inactive
10,COc1ccc(CCn2c(NN=C(C)C)nc3c2c(=O)[nH]c(=O)n3C)cc1,inactive
11,COc1ccccc1NC(=O)c1sc2nc(Cc3ccccc3)cc(C(F)(F)F)c2c1N,inactive
12,CC(=O)N(/N=C1/C(=O)Nc2ccccc21)c1ccccc1,inactive
13,CC1CCc2cccc3c2N1c1cc(C#N)c(C#N)cc1O3 (centres undefined),inactive
14,Clc1ccc(-c2nnc3sc(-c4ccc(Br)o4)nn23)cc1,inactive
15,CC1=CC(=C(C#N)c2nc3ccccc3s2)C=C(C)N1Cc1ccco1,inactive
16,O=C1c2ccccc2C(=O)c2c1ccc(O)c2O,inactive
17,Cc1ccc(C2C=C(c3ccc(Cl)cc3)Nc3nc(NS(=O)(=O)c4ccccc4)nn32)cc1 (centres undefined),inactive
18,CCCCCOc1ccc(/C=c2\sc3nc(=O)c(-c4ccccc4)nn3c2=O)cc1OC,inactive
19,O=C1/C(=C/c2ccco2)Oc2c1ccc(O)c2CN1CCCCC1,inactive
